# CBX7 inh: CBX7 chromodomain binding inhibitors, primary screen, biochemical, AlphaScreen | AlphaScreen His6-CBX7 / biotin-H3K27me3 peptide binding; hits give low values | Chromobox protein homolog 7 (Homo sapiens), O95931 | normalised signal (fraction of DMSO) (test concentration not listed) | 66,000 compounds, 1.1% hits | AID 1224903, 2016; in the data active = normalised signal below about 0.5
# Target sequence (O95931 whole entry, looked up): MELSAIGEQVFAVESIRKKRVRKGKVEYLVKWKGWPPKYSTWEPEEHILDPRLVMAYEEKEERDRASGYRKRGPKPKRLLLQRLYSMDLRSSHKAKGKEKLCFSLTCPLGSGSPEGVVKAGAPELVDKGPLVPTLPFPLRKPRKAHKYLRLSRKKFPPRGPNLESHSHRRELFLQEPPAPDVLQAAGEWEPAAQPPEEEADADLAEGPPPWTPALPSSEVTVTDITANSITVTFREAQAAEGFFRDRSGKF
# The depositor's hits bear a star; ! = a repeat was not active. The entries come from a sample that favours hits as a whole.
SMILES,CBX7 inh
Cc1ccc(-n2cc(-c3ccc4c(c3)OCO4)nc2SCC(=O)Nc2ccc3c(c2)OCO3)cc1,0.85
CCOc1ccc2c(c1)c(=O)c(S(=O)(=O)c1ccccc1)cn2Cc1ccc(C)cc1,0.8
N#Cc1nc(COc2ccccc2Cl)oc1N1CCCCC1,0.75
CC1=Nc2cc(C(=O)N3CCOCC3)ccc2Sc2c(C)ccc(C)c21,1
Cc1ccc2nc(N3CCN(C(=O)C4CCCCC4)CC3)nc(-c3ccccc3)c2c1,1.5
O=C(Nc1ccccc1)c1cc(S(=O)(=O)Nc2ccc(Cl)cc2)cs1,0.99
COc1ccc(-c2cn(-c3ccc(Cl)cc3)c(SCC(=O)Nc3cccc(C)c3)n2)cc1OC,0.53
O=c1[nH]c2ccc(NCc3ccc(F)cc3)cc2[nH]1,0.92
CC1CCN(c2nc(-c3cccnc3)nc3ccccc23)CC1,0.81
c1ccc(-c2nc(-c3cccnc3)[nH]c2-c2ccccc2)cc1,0.31*!
COc1ccc(-c2nnc(NC(=O)c3ccc(OC)c(OC)c3)o2)cc1,0.086*
Cc1cccc(C)c1Nc1c(-c2ccccn2)nc2ccccn12,0.23*
O=C(Nc1ccc(OC(F)(F)F)cc1)C1CCN(S(=O)(=O)c2cnc[nH]2)CC1,0.99
O=C(NCCc1ccc(Cl)cc1)c1csc2c1CCCC2,1.1
COc1ccc(N2C(=O)N(c3cccc(Cl)c3)C3CS(=O)(=O)CC32)cc1 (stereo not given),1
CCOCCCNC(=O)c1ccc2c(c1)N=C(CC)c1ccccc1S2,0.85
CC(C)c1ccc(CNc2ccc3c(c2)ncn3C)cc1,0.83
CCOc1ccc(N2CCc3c2nc2ccc(Br)cc2c3N)cc1,0.21*
Cc1cc(NC(=O)c2cnn(-c3ccccc3)c2-n2cccc2)no1,1.1
COc1ccc(Cl)cc1NC(=O)c1cc(C(C)C)on1,0.93
COc1cc2c(cc1NC(=O)c1c(-c3ccccc3Cl)noc1C)oc1ccccc12,0.99
Cc1ccc2c(c1)NC(=O)C(CC(=O)NCCCN1CC(C)CC(C)C1)O2 (stereo not given),1.1
N#Cc1nc(COc2ccc(F)cc2)oc1N1CCCCC1,0.42*
COc1ccc(N2Cc3cccc(C(=O)NC4CCCC4)c3C2=O)cc1,1.1
COc1ccc(-n2nc(C(=O)NCC(=O)Nc3ccc(C(C)C)cc3)c3ccccc3c2=O)cc1,0.97
SMILES,CBX7 inh
COc1ccc(N2CCN(Cc3nc(-c4ccc(C)cc4)no3)CC2)cc1,0.32*
Cc1ccccc1NC(=O)c1ccc(S(=O)(=O)N2CCCCC2)cc1,0.96
Cc1ccc2c(c1)c(=O)c(C(=O)c1ccccc1)cn2Cc1ccc(F)cc1,0.71
O=C(Nc1c(C(=O)Nc2ccc(F)cc2)oc2ccccc12)c1cccs1,1.2
COCc1nnc(NC(=O)c2ccc(S(=O)(=O)N(C)c3ccccc3)cc2)o1,0.71
COc1ccc(-c2nc(-c3cccs3)c(-c3cccs3)[nH]2)cc1,0.92
COc1ccc(N2CCN(CCCNC(=O)c3csc4c3CCCCC4)CC2)cc1,0.88
COC(=O)c1ccc(OCC(O)Cn2cnc3cc(C)c(C)cc32)cc1 (stereo not given),0.87
COc1ccc(Nc2oc(COc3ccccc3F)nc2C#N)cc1,1.1
O=C(Nc1ccc(N2CCCC2=O)cc1)c1ncn[nH]1,0.0091*
c1cncc(-c2nc3ccccc3[nH]2)c1,1.2
COc1ccccc1OCc1nc(C#N)c(N(C)C)o1,0.95
O=C(CC1Sc2ccccc2NC1=O)Nc1ccc2c(c1)OCCO2 (stereo not given),1.2
O=S(=O)(c1cccc(Cl)c1)N(CCCN1CCOCC1)Cc1cccs1,0.87
Fc1ccc(CSc2nc(NCC3CCCO3)c3ccccc3n2)cc1 (stereo not given),0.5
CCC1CCCCN1S(=O)(=O)c1ccc(C(=O)Nc2nnc(-c3ccccc3Cl)o2)cc1 (stereo not given),0.055*
O=C(CSc1nnc(CNC(=O)c2c(F)cccc2Cl)o1)Nc1ccccc1,0.91
Cc1ccc(CNC(=O)CCN2C(=O)COc3ccccc32)cc1,1
O=C1c2cccnc2C(Nc2ccc(F)c(Cl)c2)N1Cc1ccc(F)cc1 (stereo not given),0.81
CC(C(=O)NC1CCCC1)C1Sc2ccccc2NC1=O (stereo not given),1
COc1ccc(-n2ccnc2SCC(=O)Nc2cc(Cl)ccc2OC)cc1,1.1
C(=C\c1ccccc1)/CSc1nnc(-c2ccncc2)o1,0.99
Cc1ccc(-c2cc(C(=O)NCc3cnn(C)c3)c3ccccc3n2)cc1C,0.96
COc1cccc(-c2nc(-c3ccccc3)c(-c3cccs3)[nH]2)c1OC,0.43*
COc1ccc(-c2cn(-c3ccccc3)c(SCC(=O)Nc3ccc(F)cc3)n2)cc1OC,0.66
SMILES,CBX7 inh
Cc1cc(N2CCC(C)CC2)nc2ccc(NC(=O)CCC(=O)N3CCCCCC3)cc12,0.83
CC(C)(C)n1cnc2cc(NCc3ccc(Br)cc3)ccc21,0.78
CC(=O)N1CCc2cc(S(=O)(=O)NCCC(=O)NCCc3ccc(S(N)(=O)=O)cc3)ccc21,0.99
CC(C)c1ccc2oc(-c3ccc(NC(=O)c4ncn[nH]4)cc3)nc2c1,0.026*
O=C(NCc1ccccc1)c1cnn(-c2ccccc2)c1-n1cccc1,1.1
Fc1cccc(Nc2nc3nonc3nc2Nc2cccc(F)c2)c1,1
Cc1ccc2c(c1)c1c(n2CC(O)CNc2ccccc2)CCCC1 (stereo not given),0.84
COc1cccc(NC2c3ccccc3C(=O)N2c2cccnc2)c1 (stereo not given),1
Cn1c(CNc2cc(Cl)ccc2Cl)nc2ccccc21,1
CCOC(=O)c1cnc2c(C)cccc2c1Nc1ccc(F)cc1,1.3
Cc1ccc(OCc2nc(C#N)c(N3CCN(Cc4ccccc4)CC3)o2)cc1,0.46*
COc1ccc(CN2C(=O)c3cccnc3C2Nc2ccc(OC)cc2)cc1 (stereo not given),0.017*
CCCc1cc(=O)n2[nH]c(-c3ccc(OC)cc3)cc2n1,1
CCOC(=O)N1CCC(NC(=O)c2cccc3c2C(=O)N(c2ccc(OC)cc2)C3)CC1,0.47*
O=C(CCCC1=NS(=O)(=O)c2ccccc2N1)NCc1ccccc1,1.3
CCCCc1nn(-c2ccccc2F)c2c1C(=O)CC(C)(C)C2,1.1
Cc1cccc(C)c1Nc1c(-c2ccccn2)nc2ncccn12,0.011*
COc1ccc(C2NC(C(=O)O)Cc3[nH]cnc32)cc1CSc1nc2ccccc2[nH]1 (stereo not given),0.5*
CCCCOc1ccc(-c2nc3ncccn3c2NC2CCCCC2)cc1,0.94
CCCCCCOc1ccc(COC2C(C(O)CO)OC3OC(C)(C)OC32)cc1 (stereo not given),0.9
Cc1ccc(-c2noc(CN3CCC(C)CC3)n2)cc1,1.1
